# Screens: PubChem BioAssay, National Center for Advancing Translational Sciences (NCATS)
# An excerpt weighted towards active compounds, which were near 12% of everything screened.
# Shiga inhibitor – A qHTS for Small Molecule Inhibitors of Shiga Toxin; Vero cells, Shiga toxin protein synthesis inhibition reporter; inhibition, % at 38.7 µM; 290,000 tested, 9.2% active; AID 2315, 2010; in the data active = inhibition mostly above about 28%, no sharp cut-off; inactive = mostly below about 43%; note: 0% is about no effect
# Cycloheximide cs – Cycloheximide Counterscreen for Small Molecule Inhibitors of Shiga Toxin; cell reporter, cycloheximide protein synthesis inhibition counterscreen; max response, %; 300,000 tested, 12% active; AID 2314, 2010; in the data active = max response mostly above about 13%, no sharp cut-off; inactive = mostly below about 14%; note: read at 38.3 µM for the half of the compounds with a filed dose; 0% is about no effect
# MARV entry inh – qHTS for inhibitors of binding or entry into cells for Marburg Virus | Marburg virus pseudotyped entry inhibition, cell reporter | Potency, µM (titrated, usually from 37.8 µM), inactives show at the highest dose activity change, negative = inhibition, actives largely listed as inhibitors | 300,000 tested, 1.8% active; calls by dose curve; tested in HEK293 cells; note: potency is the fitted concentration of half-maximal effect; % is set by controls: 0 for no effect and ±100 for the full control effect
# LASV entry inh – qHTS for Inhibitors of binding or entry into cells for Lassa Virus. Lassa virus pseudotype entry inhibition, cell reporter. Potency, µM (series often up to 37.9 µM), without a hit: at the top dose activity change, negative = inhibition, hits mostly inhibitors. 300,000 tested, 1.2% active; calls by dose curve; tested in HEK293 cells; note: potency is the fitted concentration of half-maximal effect; % is set by controls: 0 for no effect and ±100 for the full control effect; nearly all actives have a fitted effect of over 50% in size
# Starred values were filed as active, the others as inactive; ? = inconclusive; · = no result shown; + = active, no number; [ ] = another dose, or the depositor's remark.
SMILES,Shiga inhibitor,Cycloheximide cs,MARV entry inh,LASV entry inh
Cc1cccc(NC(=O)/C(C#N)=C/c2ccc[nH]2)c1C,20.7,24.2*,·,·
CN1CCC(CNC(=O)Nc2csc3ccccc23)CC1,36.2,24.9,-17.6%[46.1 µM],3.0%[46.1 µM]
CC(=O)c1ccc(NC(=O)c2cc(CC(C)C)on2)cc1,+,18.1*,1.0%,·
CNCc1cc2ccc(C)cc2[nH]c1=O,-17.5,-6.1,-1.0%,2.5%
O=C(ONC1=NCCCCC1)c1ccc(Cl)cc1,37.1,17.0*,?,?
Cc1nc(NC(=O)CN2CCOCC2)sc1-c1ccccc1,76.5,26.4*,?,?
CCOc1ccc(C(=O)NC(=S)Nc2cccnc2)cc1,0.0,29.8*,?,?
Cc1ccc2nc(N(CCCN(C)C)C(=O)c3cc(-c4cccs4)nc4ccccc34)sc2c1,23.2,15.7,·,·
Cn1cc(Cl)c(C(=O)OCC(=O)c2ccccc2)n1,36.0*,27.4*,8.6%[46.1 µM],-2.4%
Fc1ccc(-c2nc3ccccc3[nH]2)cc1,115.4*,35.3*,-1.4%,?
CC1=CC(=O)c2ccccc2C1=O,17.0,6.7,25.5%,4.0%
C=CC1=C2C=C(C3CC3)N(CCCCO)C=C2C(=O)C(C)(OC(=O)c2ccco2)C1=O (stereo not given),·,·,-6.8%[14.2 µM],·
Cc1cccc(NC(=O)c2cc(-c3cc(C)ccc3O)n[nH]2)c1,108.4*,39.6*,?,?
Cc1nc(-c2coc3cc(O)c(C)cc3c2=O)cs1,39.4,21.3*,?,?
CC(c1ccco1)N(C(=O)COc1ccc(Cl)cc1Cl)c1ccccn1 (stereo not given),125.8*,53.2*,?,-11.6%
CCCOc1cccc(C(=O)NC(=S)Nc2ccccc2)c1,18.3,5.1,5.5%,-3.2%
Cc1cc(=O)n2nc(N3CCC(C(=O)NCc4ccccc4F)CC3)sc2n1,-11.2,-0.8,-10.7%[46.1 µM],2.4%[46.1 µM]
O=C(Nc1ccncc1)c1ccc(Cl)c(S(=O)(=O)N2CCc3ccccc32)c1,·,·,?,7.94µM*
CC/C(=C\C1CCCCC1)C(NP(=O)(c1ccccc1)c1ccccc1)c1ccccc1 (stereo not given),-12.7,-6.4,-38.4%,?
Cc1ccc(N2C(=O)c3ccccc3C2C(=O)c2cc(C)ccc2O)cc1 (stereo not given),+,39.8*,-24.1%,-28.5%
CCCCN(C)C/C(O)=C(\C#N)c1nc(-c2ccccc2)cs1,33.1*,12.2,3.8%,-2.4%
CCOC(=O)Cc1ccc2sc(-c3ccccc3)nc2c1,30.7*,57.9*,?,?
C=CCN1C(=O)C(=O)N(Cc2nc3ccccc3s2)C1=O,76.7*,33.7*,0.1%[46.1 µM],3.8%[46.1 µM]
CCOC(=O)c1cccc(Nc2cc(C)nc(C)n2)c1,·,·,1.5%[46.1 µM],5.4%[46.1 µM]
O=C(N/N=C/c1cccc(OC(=O)c2ccccc2Cl)c1)c1cccnc1,49.1*,25.3*,5.0%,24.2%
SMILES,Shiga inhibitor,Cycloheximide cs,MARV entry inh,LASV entry inh
COc1ccc(C(=O)NNC(=O)COc2ccc(Cl)cc2)c(OC)c1,-6.3,-0.8,17.0%,9.7%
CC(=O)c1ccc2noc(-c3cccc(F)c3)c2c1,6.9,-0.4,-29.9%,-19.7%
CCCCSCCCNC(=O)Nc1ccc(C)c(C)c1,-5.8,15.4,-20.7%[46.1 µM],4.2%
COc1ccccc1N1CCN(c2nc3ccc(C)cc3n3nnnc23)CC1,·,·,·,-5.1%[46.1 µM]
Cn1cnnc1SCC(=O)Nc1ccc2c(c1)CCC2,35.4*,15.3*,16.7%,?
COc1ccc(C2C=C3CNS(=O)(=O)C3CC2OC(=O)c2ccc(C(F)(F)F)cc2)cc1 (stereo not given),-11.5,-10.5,·,·
Cc1ccc(C(=O)NCCN2CCOCC2)c(Cl)c1,28.0*,12.8*,·,·
C/C(=N\NC(=S)Nc1cc(S(=O)(=O)N2CCOCC2)ccc1Cl)c1ccccc1F,74.6*,58.8*,?,?
CC1SCC(NC(=O)c2ccccc2Cl)CS1 (stereo not given),73.8*,52.8*,?,-23.4%[46.1 µM]
CCCCC1=NN(C(=O)c2ccncc2)C(O)(C(F)(F)F)C1 (stereo not given),2.9,-1.1,?,1.6%
Cc1cc(S(=O)(=O)N2CCCC(N(C)CCc3ccccn3)C2)c(C)cc1Cl (stereo not given),-12.4,-2.5,·,·
O=C(c1c(F)cccc1F)N1CCCC(c2nc(-c3cccs3)no2)C1 (stereo not given),131.3*,25.4,?,?
O=C(Nc1ccccc1)Nn1cnnc1,-7.4,-4.1,-2.7%[46.1 µM],15.2%[46.1 µM]
CCN(CC)c1ccc(CNc2ccc3c(c2)ncn3CC)cc1,17.4,11.7,5.1%[46.1 µM],12.0%[46.1 µM]
O=c1[nH]cnc2scc(-c3ccc(-c4ccccc4)cc3)c12,46.7,28.7*,?,?
Cn1c(-c2ccc(F)cc2)cnc1SCC(=O)N1CCCCC1,38.0,33.4*,?,?
O=C1c2ccccc2C(=O)C1(c1ccccc1)N1CCN(c2cccc(C(F)(F)F)c2)CC1,·,·,?,0.9%[46.1 µM]
COc1cc(/C=N\NC(C)=O)ccc1OC/C=C/c1ccccc1,-4.6,-1.2,-26.0%[46.1 µM],-29.2%[46.1 µM]
CCOc1ccccc1/C=N/NC(=O)c1cccc(S(=O)(=O)N(CC)CC)c1,-3.1,-1.9,17.3%[46.1 µM],5.0%[46.1 µM]
C[C@@H](/C=C/c1ccc2ccccc2c1)C1COC(=O)C[C@H]1O (stereo not given in full),-1.8,-0.2,·,·
COc1cccc(NC(=O)Nc2cc(C)ccc2OC)c1,-4.9,6.0,?,3.0%[46.1 µM]
O=C(Nc1ccccc1)c1ccc(NCCc2ccccc2)c([N+](=O)[O-])c1,-10.1,-2.2,9.0%,9.6%
COc1cccc(N2CCN(C(=O)C3CCN(S(=O)(=O)c4ccc5c(c4)oc(=O)n5C)CC3)CC2)c1,-12.3,5.6,0.7%[46.1 µM],1.5%[46.1 µM]
COc1ccc(Cl)cc1CN1CCOCC1,41.4,0.1,-0.3%,?
Cc1ccc(-c2nc(N=Nc3ccc(O)cc3)n[nH]2)cc1,104.8*,48.9*,-6.4%,?
SMILES,Shiga inhibitor,Cycloheximide cs,MARV entry inh,LASV entry inh
COc1cccc(-c2onc3ccc(C4(C)OCCO4)cc23)c1,31.1,25.8*,?,?
Cc1nc(CS(=O)(=O)c2ccccc2)cc(Sc2ccccc2Cl)n1,104.6*,38.0*,?,-10.3%
COC(=O)c1ccc(-c2ccc(/C=N/N3C(=O)C4C5C=CC(CC5)C4C3=O)o2)cc1 (stereo not given),36.6,34.5*,?,-1.7%
O=C(NC1CC1)c1ccc2c(Cl)c3c(nc2c1)CCCC3,67.9*,22.8*,·,·
O=C(Cn1ncc2c3ccccc3n(Cc3ccccc3)c2c1=O)N1CCC2(CC1)OCCO2,30.4,29.4*,-2.2%,·
Cc1cccc(OCC(=O)NCCCNC(=O)c2ccncc2)c1,-1.8,-1.3,21.2%,2.0%
